In PubChem BioAssay one finds z-score and composite z-score data, which are given here for 9 compounds.

The structures appear in SMILES notation. The source made the active and inactive calls. Unless noted, the rule behind the calls is not given here.

A short description of experiment [1]: resazurin metabolic signal in HepG2 cells – cell-based, resazurin fluorescence, 24 h, PK04 Diversity Set, profiling panel (AID 1172). Conditions: HepG2 viability, higher = more signal. (The colour change of resazurin is a common sign of viable cells or microbes.)
Experiment [2] can be described thus: budding yeast growth changes without added modifier – OD600, strain BY4716, 24 h, basal condition, primary screen (AID 1173). The following applies: S. cerevisiae BY4716 growth, OD600, 24 h; higher = more signal, called active from +8 up or from −8 down.
Experiment [3] in a line: viability profiling in MM1S myeloma cells – cell-based, resazurin fluorescence, basal, 24 h, PK04 Diversity Set, profiling panel (AID 1174). Conditions: higher = more signal, called active from +8 up or from −8 down.
The target of experiment [4] is Dihydroorotate dehydrogenase (quinone), mitochondrial (Plasmodium falciparum (isolate 3D7)) (UniProt Q08210). The experiment in a line: inhibition of P. falciparum DHODH – biochemical, C-terminal His tag, absorbance 600 nm, primary screen (AID 1175).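 Note: recombinant parasite enzyme with a five histidine tag at its C terminus.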 Conditions: PfDHODH enzyme, DCIP absorbance 600 nm; higher = more signal, called active from +8 up or from −8 down.
Experiment [5] can be described thus: inhibition of PAO1 biofilm formation – strain PAO1, LB-PBS medium, absorbance 600 nm, primary screen (AID 1176). Conditions: P. aeruginosa PAO1 growth/biofilm, A600, 12 h; higher = more signal.
Experiment [6] can be described thus: growth modulation of vineyard yeast isolate – strain RM11-1a, OD600, basal, 24 h, primary screen (AID 1177).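 Note: cultures grown under basal conditions with no added stressor.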 Conditions: S. cerevisiae RM11-1a growth, OD600, 24 h; higher = more signal, called active from +8 up or from −8 down.
Experiment [7] is described as follows: growth of efflux-deficient E. coli DRC39 – strain DRC39, OD650, 24 h, E. coli filamentation inducers, primary screen (AID 1178).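 Note: growth measured as culture turbidity by optical density at 650 nm.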 The following applies: E. coli DRC39 acrAB, higher = more signal, called active from +8 up or from −8 down.
The nature of experiment [8]: growth of efflux-deficient E. coli DRC39 – strain DRC39, OD650, 48 h, E. coli filamentation inducers, primary screen (AID 1179).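 Note: screen aims at cell division blockers that make cells filament.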 Conditions: E. coli DRC39 delta-acrAB growth, higher = more signal, called active from +8 up or from −8 down.
The nature of experiment [9]: viability profiling in RPMI8226 myeloma cells – cell-based, resazurin fluorescence, basal, 24 h, PK04 Diversity Set, profiling panel (AID 1180).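 Note: RPMI8826 multiple myeloma cell line at 5000 cells per well.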 Conditions: higher = more signal.
The target of experiment [10] is E3 ubiquitin-protein ligase XIAP (Homo sapiens) (UniProt P98170). The experiment in a line: small molecules binding XIAP protein – biophysical, small-molecule microarray, fluorescence 635 nm, primary screen (AID 1181).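 Note: score merges 667 nm emission and signal to noise over triplicate slides.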 Conditions: higher = more signal.
In experiment [11] the test system is XIP peptide (Xip251-270) binding. Nature of the experiment: XIP fragment 251-270 binding compounds – biochemical, small-molecule microarray, fluorescence 635/667 nm, 0.1 µg/mL protein, primary screen (AID 1182). The following applies: fluorescent protein binding, 635 nm, higher = more signal, called active from +8 up or from −8 down.
In the next experiment the test system is XIP peptide (Xip251-270). Nature of the experiment: compounds binding XIP fragment 251-270 – biochemical, small-molecule microarray, fluorescence 635/667 nm, 0.5 µg/mL protein, primary screen (AID 1183). The following applies: fluorescence 635 nm, higher = more signal.
Experiment [12] can be described thus: blood-stage malaria parasite viability loss – strain 3D7, DAPI fluorescence, 100 nL, primary screen (AID 1184).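 Note: parasites grown inside human red blood cells in medium with human serum.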 The following applies: P. falciparum 3D7 growth, 3 d, higher = more signal.
For experiment [13], the target named is Homeobox protein Hox-A13 (Mus musculus) (UniProt Q62424). Nature of the experiment: disruptors of Hoxa13 oligonucleotide interaction – biochemical, fluorescence polarization, labeled oligonucleotide, primary screen (AID 1185). Conditions: Hoxa13:DNA binding, 15 min, higher = more signal, called active from +8 up or from −8 down. In general terms: Fluorescence polarisation rises when a labelled molecule tumbles more slowly, as on binding a larger partner.

Experiment [14] in a line: blockers of DNA damage checkpoint Chk1 activation – imaging, HeLa, hydroxyurea, phospho-Chk1 antibody, percent positive cells, primary screen (AID 1186). Conditions: hydroxyurea-induced phospho-Chk1 immunofluorescence imaging, higher = more signal.
Experiment [15] is described as follows: blockers of DNA damage checkpoint Chk1 activation – imaging, HeLa, hydroxyurea, phospho-Chk1 nuclear intensity, primary screen (AID 1187). Conditions: hydroxyurea-induced phospho-Chk1 immunofluorescence imaging, higher = more signal.

Dihydroorotate dehydrogenase (quinone), mitochondrial (Plasmodium falciparum (isolate 3D7)), sequence (Q08210 whole entry, looked up): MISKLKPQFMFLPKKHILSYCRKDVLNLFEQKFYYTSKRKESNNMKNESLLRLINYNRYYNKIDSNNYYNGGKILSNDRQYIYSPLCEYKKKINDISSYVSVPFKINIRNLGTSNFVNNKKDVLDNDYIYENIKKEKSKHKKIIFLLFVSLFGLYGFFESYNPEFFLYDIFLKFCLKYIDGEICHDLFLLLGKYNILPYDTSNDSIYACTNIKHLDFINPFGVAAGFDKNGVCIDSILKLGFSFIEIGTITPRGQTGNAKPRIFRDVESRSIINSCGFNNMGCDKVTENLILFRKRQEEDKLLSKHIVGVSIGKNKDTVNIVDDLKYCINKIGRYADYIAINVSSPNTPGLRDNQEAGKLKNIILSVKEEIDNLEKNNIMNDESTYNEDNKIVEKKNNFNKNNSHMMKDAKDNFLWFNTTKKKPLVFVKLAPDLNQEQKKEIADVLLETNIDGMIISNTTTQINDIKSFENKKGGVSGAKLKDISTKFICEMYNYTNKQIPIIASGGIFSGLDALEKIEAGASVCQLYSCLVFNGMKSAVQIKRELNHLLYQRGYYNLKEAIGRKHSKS
Homeobox protein Hox-A13 (Mus musculus), sequence (Q62424 whole entry, looked up): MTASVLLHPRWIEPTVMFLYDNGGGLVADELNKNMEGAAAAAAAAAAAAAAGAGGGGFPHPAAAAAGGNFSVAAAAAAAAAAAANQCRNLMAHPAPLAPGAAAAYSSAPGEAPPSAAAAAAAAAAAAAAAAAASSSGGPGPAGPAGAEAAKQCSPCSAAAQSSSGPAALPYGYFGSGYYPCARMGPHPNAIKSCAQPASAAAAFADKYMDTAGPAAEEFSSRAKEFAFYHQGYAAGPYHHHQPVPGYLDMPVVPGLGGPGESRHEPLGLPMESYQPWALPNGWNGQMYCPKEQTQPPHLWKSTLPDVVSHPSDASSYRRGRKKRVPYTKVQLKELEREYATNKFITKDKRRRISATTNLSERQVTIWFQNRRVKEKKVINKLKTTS
E3 ubiquitin-protein ligase XIAP (Homo sapiens), sequence (P98170 whole entry, looked up, the tested form may be a part): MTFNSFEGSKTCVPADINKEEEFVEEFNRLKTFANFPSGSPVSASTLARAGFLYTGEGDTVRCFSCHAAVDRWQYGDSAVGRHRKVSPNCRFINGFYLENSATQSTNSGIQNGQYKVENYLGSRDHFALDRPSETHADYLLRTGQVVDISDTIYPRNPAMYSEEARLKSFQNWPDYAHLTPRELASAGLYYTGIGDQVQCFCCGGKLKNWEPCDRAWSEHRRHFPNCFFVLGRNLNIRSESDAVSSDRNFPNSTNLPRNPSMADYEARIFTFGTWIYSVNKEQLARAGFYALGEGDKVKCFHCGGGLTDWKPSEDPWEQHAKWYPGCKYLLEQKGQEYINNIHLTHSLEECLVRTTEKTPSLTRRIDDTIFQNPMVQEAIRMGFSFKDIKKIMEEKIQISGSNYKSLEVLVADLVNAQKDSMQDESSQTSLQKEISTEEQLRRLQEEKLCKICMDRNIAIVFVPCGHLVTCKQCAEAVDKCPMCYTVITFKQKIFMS

Regarding `CCN(CC)c1ccc(N2CC=CC34O[C@@H]5/C=C\CCC(C)OC(=O)C5[C@H]3C(=O)N(CCO)[C@@H]4C2=O)cc1` (some centres undefined), the z-score is -0.68 in experiment [1]; -0.958 (inactive) in experiment [2]; -0.742 (inactive) in experiment [3]; -0.593 (inactive) in [5]; -0.481 (inactive) in experiment [6]; -0.736 (inactive) in experiment [7]. Besides, the z-score was -0.949 (inactive) in [8]; -0.833 in experiment [9]; -1.23 in experiment [12]; -5.86 (inactive) in experiment [13]; 0.695 (inactive) in [14]; 0.21 (inactive) in experiment [15]. Further, the composite z-score in [4] is 0.543 (inactive); in experiment [10] it was 0.283; in experiment [11], 1.27 (inactive); with XIP peptide (Xip251-270), 0.461.

With `C[C@]12C(=O)N(CCCCCCO)[C@@H]3C(=O)N(c4ccc(Cl)cc4)CC=CC31O[C@@H]1/C=C\CCCOC(=O)C12` (some centres undefined), the z-score is -0.578 in experiment [1]; -1.3 (inactive) in experiment [2]; 0.423 (inactive) in experiment [3]; -0.0558 (inactive) in experiment [5]; -1.29 (inactive) in experiment [6]; -0.0299 (inactive) in experiment [7]. In addition, the z-score in experiment [8] was 0.692 (inactive); in experiment [9] it was 1.05; in experiment [12] it was -0.692; in experiment [13] it was -4.68 (inactive); in experiment [14], -0.659 (inactive); in experiment [15], 0.264 (inactive). Also, the composite z-score is -0.699 (inactive) in experiment [4], -0.235 in experiment [10], -0.295 (inactive) in [11] and -0.0821 in the experiment on XIP peptide (Xip251-270).

Consider `CC(C)N1CC=CC23O[C@@H]4C=CCCOC(=O)C4[C@H]2C(=O)N(CCO)[C@@H]3C1=O` (some centres undefined), for which the z-score in experiment [1] was 1.74; in [2] it was -0.913 (inactive); in [3], 0.839 (inactive); in experiment [5] it was 0.525 (inactive); in experiment [6] it was -0.199 (inactive); in experiment [7], -0.141 (inactive). The z-score in experiment [8] was -0.327 (inactive); in experiment [9], 0.475; in experiment [12], -0.434; in [13] it was -4.46 (inactive); in [14] it was -0.494 (inactive); in experiment [15] it was -0.578 (inactive). Moreover, the composite z-score is -2.29 (inactive) in experiment [4], -0.251 in experiment [10], -0.3 (inactive) in [11] and 0.172 in the experiment on XIP peptide (Xip251-270).

Consider `Cc1ccc(S[C@]2(C(=O)O)CC(=O)N(Cc3ccccc3Cl)[C@@H]2c2ccc(CO)cc2)cc1`, for which the z-score in experiment [1] was -0.739; in experiment [2] it was -0.399 (inactive); in experiment [3], -0.465 (inactive); in experiment [5], 1.42 (inactive); in experiment [6] it was 0.573 (inactive); in experiment [7], 0.21 (inactive). The z-score in experiment [8] is 0.224 (inactive); in [9], 0.148; in experiment [12], -1.34; in experiment [13], -2.09 (inactive); in experiment [14], -0.181 (inactive); in [15], -0.207 (inactive). Also, the composite z-score in experiment [4] was 0.0962 (inactive); in experiment [10], -0.0749; in [11] it was 0.084 (inactive); in the experiment with XIP peptide (Xip251-270), -0.0477.

On to `Cc1c(NC(=O)/C(C#N)=C/C=C/c2ccc(N(C)C)cc2)c(=O)n(-c2ccccc2)n1C`, for which the z-score in [1] is 0.29; in [2] it was -0.312 (inactive); in [3], 0.514 (inactive); in experiment [5] it was -0.103 (inactive); in [6], -0.246 (inactive); in experiment [7], 1.78 (inactive). Moreover, the z-score in experiment [8] was -0.202 (inactive); in experiment [9], 1.08; in experiment [12] it was -0.46; in experiment [13], -13.8 (active); in experiment [14], 0.348 (inactive); in experiment [15], 0.996 (inactive). Moreover, the composite z-score was -0.186 (inactive) in experiment [4], 0.0899 in [10], 1.41 (inactive) in experiment [11] and 0.7 in the experiment with XIP peptide (Xip251-270).

In the case of `C=CCOC(=O)[C@@H]1[C@H]2C(=O)O[C@H](c3ccccc3)[C@H](c3ccccc3)N2[C@H](c2ccc(OCCOC(=O)[C@H]3C[C@H]4C(=O)N[C@@H](CCCCN(C)C)C(=O)N4[C@H]3c3cccc(OCCO)c3)cc2)[C@@]12C(=O)Nc1ccc(I)cc12`, the z-score in experiment [1] was -0.999; in [2], 2.24 (inactive); in experiment [3], -0.302 (inactive); in experiment [5], 2.57 (inactive); in experiment [6], 1.17 (inactive); in experiment [7], -0.0783 (inactive). The z-score is -0.0986 (inactive) in experiment [8]; -0.209 in experiment [9]; -1.65 in [12]; -0.599 (inactive) in experiment [13]; -0.426 (inactive) in [14]; -0.588 (inactive) in experiment [15]. Also, the composite z-score in experiment [4] is 0.26 (inactive); in experiment [10] it was -0.202; in [11], 1.78 (inactive); in the experiment on XIP peptide (Xip251-270) it was 0.817.

`CCOC(=O)C[C@H]1[C@H](OC(=O)c2ccccc2-c2ccccc2)[C@@H](NC(=O)c2ccc3ccccc3n2)c2cc(OCCCO)ccc2N1C(=O)c1ccc2ccccc2n1`: the z-score in experiment [1] was 0.922; in experiment [2] it was -1.08 (inactive); in experiment [3], 0.833 (inactive); in experiment [5], 0.719 (inactive); in [6], -0.344 (inactive); in experiment [7], 1.33 (inactive). Also, the z-score is 1.21 (inactive) in experiment [8]; -0.19 in experiment [9]; -0.456 in experiment [12]; -1.53 (inactive) in experiment [13]; -0.492 (inactive) in experiment [14]; -0.588 (inactive) in experiment [15]. Also, the composite z-score was -0.431 (inactive) in experiment [4], -0.162 in experiment [10], 0.123 (inactive) in experiment [11] and 0.309 in the experiment on XIP peptide (Xip251-270).

On to `COCCOC(=O)N1C(=O)[C@@]2(c3cc(C#Cc4ccc(OC)cc4)ccc31)[C@H](C(=O)NC[C@H](O)c1ccccc1)[C@H]1C(=O)O[C@H](c3ccccc3)[C@H](c3ccccc3)N1[C@@H]2c1ccc(O)cc1`, for which the z-score in experiment [1] is -0.857; in [2] it was -0.11 (inactive); in [3], -1.09 (inactive); in experiment [5], 1.34 (inactive); in experiment [6], 0.552 (inactive); in experiment [7], -0.365 (inactive). Further, the z-score is -0.736 (inactive) in experiment [8]; -1.32 in experiment [9]; -0.754 in experiment [12]; -1.78 (inactive) in [13]; -0.045 (inactive) in experiment [14]; 0.126 (inactive) in [15]. For the same compound, the composite z-score in [4] was -0.352 (inactive); in experiment [10], 0.261; in [11], 1.42 (inactive); in the experiment with XIP peptide (Xip251-270), 0.775.

For the compound `Cc1ccc(S[C@]2(C(=O)NC(C)C)CC(=O)N(C3Cc4ccccc4C3)[C@@H]2c2ccc(CO)cc2I)cc1`, the z-score was -0.703 in [1]; -3.55 (inactive) in [2]; -3.17 (inactive) in experiment [3]; 0.379 (inactive) in experiment [5]; -0.639 (inactive) in experiment [6]; 0.525 (inactive) in [7]. In addition, the z-score in experiment [8] is 0.969 (inactive); in experiment [9] it was -2.08; in experiment [12], -0.619; in experiment [13] it was -2.24 (inactive); in experiment [14], 0.425 (inactive); in [15], 0.191 (inactive). For the same compound, the composite z-score in experiment [4] is -2.86 (inactive); in [10], -0.0795; in experiment [11], -0.325 (inactive); in the experiment with XIP peptide (Xip251-270), 0.86.
